# Most compounds without a hit are left out; they make up all but 3.6% or so of the library.
# PTEN del growth: suppresses growth of cells with PTEN deletion | HCT116 PTEN-null viability, CellTiter-Glo, 60 h; active compounds read low | viability, % at 10 µM | actives 1.2% (n = 140,000);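 active means viability at or below a set limit, 4 SD under the median of all tested compounds, cut at about 3.7% in these data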;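 further: PTEN knockout HCT116 line with beta catenin targeted HCT116 as companion control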
# hDAT+cocaine: human DAT dopamine uptake with cocaine, either direction | Q01959 | LLC-PK1 hDAT cells, [14C]-dopamine uptake with cocaine IC80; actives deviate in either direction | B-score at 10 µM | actives 1.3% (n = 110,000);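 active means Z score or B-score, a plate-position-corrected score, falls beyond the plate's 99.7% confidence bounds, in either direction; inactive means both scores lie inside the 99.7% bounds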;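 further: scored against the spread of the other compound wells on the same plate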
# Target sequence (Q01959 whole entry, looked up): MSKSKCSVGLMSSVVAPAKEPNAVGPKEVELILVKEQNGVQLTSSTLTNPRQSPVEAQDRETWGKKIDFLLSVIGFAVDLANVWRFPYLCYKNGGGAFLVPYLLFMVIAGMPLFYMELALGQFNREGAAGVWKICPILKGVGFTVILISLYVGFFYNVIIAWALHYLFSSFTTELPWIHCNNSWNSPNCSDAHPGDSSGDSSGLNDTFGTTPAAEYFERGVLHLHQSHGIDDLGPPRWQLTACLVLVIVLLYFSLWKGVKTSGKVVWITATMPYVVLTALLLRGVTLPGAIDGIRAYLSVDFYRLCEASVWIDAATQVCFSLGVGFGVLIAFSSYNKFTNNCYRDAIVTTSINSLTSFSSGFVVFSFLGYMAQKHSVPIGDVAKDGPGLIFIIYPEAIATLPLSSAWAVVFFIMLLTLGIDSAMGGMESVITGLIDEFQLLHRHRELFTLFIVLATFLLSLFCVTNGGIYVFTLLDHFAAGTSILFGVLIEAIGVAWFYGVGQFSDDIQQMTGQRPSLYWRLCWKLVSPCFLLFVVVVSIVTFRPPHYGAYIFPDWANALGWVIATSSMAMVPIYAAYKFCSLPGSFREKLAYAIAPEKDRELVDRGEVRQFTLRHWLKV
# bCat KO growth: beta-catenin-lacking colon tumor cell growth suppression; HCT116 beta-catenin knockout viability, CellTiter-Glo, 60 h; active compounds read low; viability, % at 10 µM; actives 1.5% (n = 140,000);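 active means viability at or under a set limit, the compound median less 4 SD, cut at about 6% in these data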;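 further: 0% = Hyamine 1622 control at 20 µM and 100% = untreated cell control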
# WT yeast gro inh: growth inhibition of WT yeast, mitochondrial fusion screen | mitochondrial fusion phenotypic screen, WT strain | inhibition, % at 10 µM | actives 2.1% (n = 190,000) | AID 1362; in the data active means inhibition above about 58%; tested in S. cerevisiae
# Active calls of the source: *; / = no result shown; ! = not confirmed by another sample.
SMILES,PTEN del growth,hDAT+cocaine,bCat KO growth,WT yeast gro inh
COc1ccc(-c2coc3c(CN4CCCCC4)c(O)c(CN4CCCCC4)c(O)c3c2=O)cc1,1.6*,1.1,1.4*,9
CC(C)CCNC(=O)C(c1ccco1)N(C(=O)Cn1nnc2ccccc21)c1ccc2c(c1)OCO2 (centres undefined),3.3*,-0.42,3.1*,8
CSc1ccccc1NC(=S)Nc1cccc(C(F)(F)F)c1,79,-0.57,80,12
Cn1cnnc1Sc1nc([N+](=O)[O-])nn1C,/,/,/,-4
CC(=O)c1cccc(NC(=O)N2CCC(c3ccc(C)cc3)C2)c1 (centres undefined),/,/,/,12
O=[N+]([O-])c1ccc(C[n+]2cccc3ccc4cccnc4c32)cc1,/,/,/,59*
Cc1ccc(-c2csc3ncnc(SCC(=O)Nc4nnc(C)s4)c23)cc1,102,0.43,86,5
O=C(c1ccccc1)c1cccc(NC(=O)c2ccc(Br)o2)c1,77,-9.7*,91,31
O=C(c1ccccc1)c1cncc(Br)c1,93,-8.1*,98,3
CSc1ccc(/C=N/NC(=O)CNc2ccc3ccccc3c2)cc1,84,/,87,65*
CCOC(=O)c1ccc(N=C2SC(C(=O)Nc3ccc(C(=O)O)cc3)CC(=O)N2Cc2cccs2)cc1 (centres undefined),/,/,/,-5
CSc1cccc(NC(=S)N(CCCN2CCCC2)Cc2cccn2Cc2ccc(Cl)cc2)c1,/,/,/,74*
O=C1CC(NCCC2=CCCCC2)C(=O)N1c1cccc(Cl)c1Cl (centres undefined),91,3.5*,87,-5
Cc1ccc(NC(=S)NC(C)CCc2ccccc2)cc1C (centres undefined),49,/,46,68*
CCCC(=O)NC(c1ccco1)c1cc(Cl)c2cccnc2c1O (centres undefined),7,-0.67,6.0*,-6
CC(C)CN1C(=O)c2ccc(C(=O)Nc3c[nH]c(=O)[nH]c3=O)cc2C1=O,/,/,/,-9
COc1cccc(NC(=S)N(CCCN2CCCC2)Cc2cccn2Cc2ccc(Cl)cc2)c1,/,/,/,59*
C/C(CC(=O)Nc1cccc(C(F)(F)F)c1)=N\NC(=O)C1CCCCC1,/,/,/,-14
COc1cc(NC(=O)c2ccc(C(C)(C)C)cc2)c(OC)cc1NC(=O)CN1CCCCC1,/,/,/,70*
CCOC(=O)c1c(C)[nH]c(C)c1C(=O)COC(=O)/C=C/c1cccc(C(F)(F)F)c1,93,/,82,58*
COc1ccc(/C=C/C(=O)N(C)c2ccccc2C(=O)O)cc1,/,/,/,-6
Cc1ccc2nsnc2c1S(=O)(=O)N1CCN(CCc2ccccc2)CC1,79,4.3*,89,-6
O=C1NCN(c2ccccc2)C12CCN(CCCC(c1ccc(F)cc1)c1ccc(F)cc1)CC2,/,-0.27,/,73*
CCNC(=O)c1cc2c(=O)n3cccc(C)c3nc2n(CCc2ccccc2)c1=N,6,2.2,4.8*,16
Cc1sc2nc(C(C)Nc3ccccc3N3CCOCC3)[nH]c(=O)c2c1C (centres undefined),75,-7.5*,87,19
SMILES,PTEN del growth,hDAT+cocaine,bCat KO growth,WT yeast gro inh
COc1ccc(-c2nnc(NC(=O)C3=COCCO3)o2)cc1,98,/,93,21
COc1cc(C)c(NC(=S)Nc2cccc(Cl)c2C)cc1OC,83,/,91,0
Cc1cccnc1CN1CCN(Cc2nc(C(c3ccccc3)c3ccccc3)no2)CC1,/,/,/,16
O=C(CN1CCN(c2ncc(C(F)(F)F)cc2Cl)CC1)N1CCN(c2ncc(C(F)(F)F)cc2Cl)CC1,47,0.47,24,73*
COc1ccc(C(=O)OCCOc2ccccc2C(C)=O)c(O)c1,/,/,/,31
CCOC(=O)c1nc2sc3c(c2c(=O)[nH]1)CCCC3,96,0.61,102,4
C[C@H]1[C@H](C)CC[C@]2(C)CC[C@]3(C)C(=CC[C@@H]4[C@@]5(C)CC[C@@H](O)[C@](C)(C(=O)O)[C@@H]5CC[C@]43C)[C@H]12,/,0.26,/,/
O=P(O)(O)CCP(=O)(c1ccccc1)c1ccccc1,83,-2.5*,84,10
OC(CNCc1ccc(-c2ccccc2)cc1)c1ccccc1 (centres undefined),/,/,/,60*
O=C(Nc1ccccn1)c1ccco1,89,-0.96,100,70*
Cc1ccc(C(=O)N2CCN(c3ccccn3)CC2)cc1[N+](=O)[O-],/,/,/,-2
CN(C)c1nc(C(N)=O)nc(N2CCOCC2)n1,100,0.059,88,9
Nc1ccc2nc(CN3CCOCC3)[nH]c2c1,99,/,97,66*
CCCCNC(=O)C1c2ccccc2C(=O)N(c2ccc(OC)cc2)C1c1ccc(OC)cc1 (centres undefined),57,-7.8*,69,-13
CCc1nnc(NC(=O)Nc2ccccc2OC)s1,108,-0.99,106,59*
O=S(N1CCc2ccccc21)C12CC3CC(CC(C3)C1)C2 (centres undefined),/,/,/,5
CCC(=O)Oc1c(S(=O)(=O)c2ccc(C)cc2)c(C)nn1C(C)(C)C,94,0.64,95,7
COc1cc(NC(=S)N2CCC(C(O)(c3ccccc3)c3ccccc3)CC2)cc(OC)c1,84,/,77,18
CCCc1cc(=O)[nH]c(SCC(=O)N(C)CC(=O)Nc2ccccc2CC)n1,95,0.5,91,-8
O=c1cc2c(nn1Cc1ccc(F)cc1)-c1ccccc1CC2,/,/,/,58
O=c1cc(N2CCCCC2)c(-c2ccccc2)nn1Cc1c(Cl)cccc1Cl,48,0.77,46,89*
CCOc1c2ccc(C(=O)NCc3ccc(C)cc3)cc2nn1CC,100,3.2*,94,5
COc1ccc(CN2CC[C@H]3C=CC[C@@H](C(=O)Nc4ccc(Cl)c(C(F)(F)F)c4)[C@H]3C2=O)cc1OC,/,0.12,/,/
Oc1ccc(CN2CCC(Cc3ccccc3)CC2)c2cccnc12,/,/,/,-8
CCOc1ccccc1N1CCN(C(=O)c2ccc3[nH]c4c(c3c2)CCCC4)CC1,75,/,77,58*
SMILES,PTEN del growth,hDAT+cocaine,bCat KO growth,WT yeast gro inh
CCOc1c(Cl)cnn(-c2ccc(C)cc2)c1=O,84,0.48,73,1
CCOC(=O)c1nc(N2CCN(C(=O)OCC)CC2)c2c3c(sc2n1)CCCC3,82,3.2*,113,0
Cc1cc(N2CCCCC2)nc(NCc2ccccc2)n1,8,2.1,6.0*,20
C[C@@H]1CCC[C@H](C)N1Cc1nc(Cc2ccccc2Cl)no1,/,/,/,14
CCN(CC)CC(=O)Nc1c(C)cccc1C,106,/,99,-15
CCc1cc(C(=O)c2ccc(C)cc2)c(NC(=O)CCl)s1,49,/,52,8
CC(C)C(=O)N1CCC2(CC1)Oc1ccc(Cl)cc1C(=O)C21CC(c2cccnc2)=NO1 (centres undefined),/,0.66,/,/
CCCN(CCC)CCNC(=O)c1cc2c(=O)n(C)c3ccccc3c2n1C,89,-0.17,81,11
CCOC(=O)c1cc(=O)n2nc(-c3ccc(C)cc3)nc2s1,91,-8.4*,92,-21
